Laboratory results published in paper PMC5540273 (PLoS ONE, 2017).

Columns and labels:
Settings in all cases: concentration: 1 μM, replicates: in singlicate; n = 1
[1] = system: T1, DCAMKL2
T1 construct: gene DCLK2

[2] = system: T2, DCAMKL3
T2 construct: gene DCLK3

[3] = system: DDR1
[4] = system: DDR2
[5] = system: T3, DLK
T3 construct: gene MAP3K12

[6] = system: T4, DMPK2
T4 construct: gene CDC42BPG

[7] = system: DMPK
[8] = system: T5, DRAK1
T5 construct: gene STK17A

[9] = system: T6, DRAK2
T6 construct: gene STK17B

[10] = system: DYRK1A
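Further: KINOMEscan kinase panel screen.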

Compound | %Inh [1] | %Inh [2] | %Inh [3] | %Inh [4] | %Inh [5] | %Inh [6] | %Inh [7] | %Inh [8] | %Inh [9] | %Inh [10]
CC(=O)Nc1nc2cnc(Nc3cc(NC(=O)c4cccc(C5(C#N)CC5)c4Cl)ccc3C)nc2s1 | 0% | 0% | 100% | 99.4% | 0% | 0% | 0% | 0% | 10% | 0%
CN(c1ccc(NC(=O)Nc2cc(C(F)(F)F)ccc2F)cc1)c1ccnc(Nc2ccc(S(N)(=O)=O)cc2)n1 [GW809893] | 2% | 6% | 97.6% | 93.9% | 14% | 9% | 0% | 0% | 18% | 17%
Cl.c1ccc(-c2ccc3c(Nc4ccc5[nH]ccc5c4)ccnc3c2)nc1 [GW440138] | 0% | 17% | 99.4% | 79% | 43% | 0% | 0% | 0% | 2% | 0%
O=C(Nc1cccc(-c2nn3ncccc3c2-c2ccnc(Nc3ccccc3)n2)c1)c1c(F)cccc1F [GSK198271] | 0% | 20% | 100% | 91.8% | 8% | 99.8% | 0% | 0% | 0% | 18%
Cl.Cl.NCC(NCc1ccc(-c2ccnc3[nH]ccc23)s1)c1ccccc1 (stereo not shown) [GSK1321565] | 0% | 0% | 0% | 34% | 0% | 25% | 81% | 75% | 6% | 38%
COC(=O)Nc1nc2ccc(Oc3ccc(NC(=O)Nc4cc(C(F)(F)F)ccc4F)cc3)cc2n1C.Cl [GW692089] | 0% | 9% | 100% | 99.9% | 31% | 0% | 0% | 0% | 9% | 2%
Nc1n[nH]c2cnc(-c3ccccc3)cc12 [SB-642124] | 0% | 10% | 2% | 18% | 19% | 0% | 31% | 44% | 0% | 91.4%
CN(C)S(=O)(=O)c1cc(-c2ccc3nccc(-c4cccc(S(N)(=O)=O)c4)c3c2)cnc1N [GSK1669921] | 6% | 0% | 100% | 5% | 0% | 0% | 10% | 0% | 0% | 37%
O=C(NC1CCN(c2ccnc(Nc3ccc(F)cc3)n2)C1)c1cc2ccccc2s1 (stereo not shown) [GSK1379716] | 9% | 7% | 0% | 32% | 32% | 0% | 0% | 7% | 0% | 7%
Cc1ccc(C(=O)Nc2ccc(Nc3ccnc4cc(-c5nccs5)ccc34)cc2O)cc1.Cl [GW494702] | 0% | 0% | 22% | 46% | 69% | 0% | 0% | 5% | 0% | 3%
